PMC7819943, “Rice protein-binding microarrays: a tool to detect cis-acting elements near promoter regions in rice”
Whole data set: some 68,000 sequences, median “fluorescence intensity (a.u.)” near 9,100, cut for the highest 2% near 16,000. Shown is part of a subset that was picked to be rich in the highest values.

target: OsWRKY34 (Oryza sativa, UniProt Q0JBA9 1-250); experiment: protein-binding microarray (RPBM); PBS, 2% BSA, 51.3 ng/ul salmon testes DNA, 50 uM zinc acetate, 200 nM TF, 25 C, 1 h; high values mean tight binding; details: protein: recombinant; tags: N-terminal polyhistidine and DsRed monomer fusion (pET32a); label: CyDye5-dUTP incorporated in the synthesized complementary strand; 3' TTTTT single-stranded linker to array surface; dsDNA, one strand shown
Sequence (Q0JBA9 entry or part of it): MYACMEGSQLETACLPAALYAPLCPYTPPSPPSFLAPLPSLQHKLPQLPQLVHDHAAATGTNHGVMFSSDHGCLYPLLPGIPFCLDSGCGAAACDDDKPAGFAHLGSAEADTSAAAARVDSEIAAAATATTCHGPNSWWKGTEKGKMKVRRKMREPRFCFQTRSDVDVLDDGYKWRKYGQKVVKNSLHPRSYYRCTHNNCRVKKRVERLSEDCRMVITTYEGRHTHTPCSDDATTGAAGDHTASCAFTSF
In short: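 Per-feature fluorescence intensity (arbitrary units), read on an Axon 4000B scanner, is the binding signal. Transcription factors carrying an N-terminal polyhistidine tag and DsRed fusion were expressed in E. coli BL21-CodonPlus and purified on Ni–NTA. A custom Agilent array, made double-stranded by primer extension with Cy5-dUTP and blocked with 2% BSA, was incubated with 200 nM protein in PBS, 2% BSA, salmon testes DNA and 50 µM zinc acetate at 25 °C for 1 h and then washed.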

First: GTAGCATGCTTCTATCCTGTCCCGGTGTTTGTCGTACATTCGGAGTCACCTAGTGCAG
Second: GATTGAGTGTGCCCGTGTGAGATAGAATCTTTTTGCCCTTCGGAGTCACCTAGTGCAG
The binding signal of the first is higher: 10200 fluorescence intensity (a.u.) for the first, 8930 fluorescence intensity (a.u.) for the second.

Going from “CACCGCCGCAGCCCAAGCCCACCACCACCACCGCCGCCGCCGGAGTCACCTAGTGCAG” to “TGTCAGCCTCGTCCGGCTTCATCCCGTTGCGTCCCATTTTCGGAGTCACCTAGTGCAG”, the binding signal rises from 9060 fluorescence intensity (a.u.) to 17600 fluorescence intensity (a.u.).

Compared with “GGCTTCATCACAGCATCCATCGCCGCCGGCCACCACCACCCGGAGTCACCTAGTGCAG”, “ATCCCGTTGCGTCCCATTTTCCTCGCCCTCGTCGCTAGTTCGGAGTCACCTAGTGCAG” is lower in binding signal: 12700 fluorescence intensity (a.u.) for the first, 11200 fluorescence intensity (a.u.) for the second.

Compared with “CCGCCGCTCCACCGTCTCAGCCATCGCCACCGCCCGCAGCCGGAGTCACCTAGTGCAG”, “ACAGCTTGCCGCCACCACCACACCACGCCGCTCGCCGCCCCGGAGTCACCTAGTGCAG” is higher in binding signal: 8400 fluorescence intensity (a.u.) for the first, 8950 fluorescence intensity (a.u.) for the second.

First: GGCTTCCCGTTGCGCGCGCGTCCCATCCTCGCCGGCGCTTCGGAGTCACCTAGTGCAG
Second: CAGCCCGCCGCCCCGCCCCGCCCCGCCGCAGGTCATTGACCGGAGTCACCTAGTGCAG
The binding signal of the first is lower: 8470 fluorescence intensity (a.u.) for the first, 16400 fluorescence intensity (a.u.) for the second.

Compared with “ACATCCCCGACCCGCCCCGCCTCACCGGTCATTCGCAGCCCGGAGTCACCTAGTGCAG”, “AGCCACCACAGCCATCGCCCGTTCTTCCCGCCGGCCTATCCGGAGTCACCTAGTGCAG” is higher in binding signal: 9440 fluorescence intensity (a.u.) for the first, 9990 fluorescence intensity (a.u.) for the second.

Compared with “GCCGCTCACAGCCGTCTTCGCTTGCCCGCCGCCATCGCCACGGAGTCACCTAGTGCAG”, “CCGCCATCGCCGCCGCCATCCGTTGACCATGGCTTCAGCCCGGAGTCACCTAGTGCAG” is higher in binding signal: 17500 fluorescence intensity (a.u.) for the first, 18900 fluorescence intensity (a.u.) for the second.

Compared with “ATCTTTTCCGCTGTTGCTGCTCCTCCTTTCTCGCTCTCGCCGGAGTCACCTAGTGCAG”, “AGGTTCTATGACAGTATTGCACCCGGTTTTGTCAGCTGACCGGAGTCACCTAGTGCAG” is lower in binding signal: 9750 fluorescence intensity (a.u.) for the first, 8600 fluorescence intensity (a.u.) for the second.

Compared with “CTCCCGTGTCCCATTTAAAACCTTCTTCTTCTTCTTCGCTCGGAGTCACCTAGTGCAG”, “CGCCACCACTGCTGCCATCGTCAACATCCTATATGATTTTCGGAGTCACCTAGTGCAG” is higher in binding signal: 8650 fluorescence intensity (a.u.) for the first, 13400 fluorescence intensity (a.u.) for the second.

Going from “ATCAACCAGTAATCAATTGACCAAGCGGTTCTTGCGCCTACGGAGTCACCTAGTGCAG” to “GTTCTCACACTTCAGATTGTTATGTTTGGCTATGCTGTCTCGGAGTCACCTAGTGCAG”, the binding signal falls from 9780 fluorescence intensity (a.u.) to 9600 fluorescence intensity (a.u.).

Going from “CTCTTAGCAATGCTGACTGGTCCGATCAAAGTCAACGGTTCGGAGTCACCTAGTGCAG” to “GAACCTGTCTACATCGGCCGTGTCTCGTGCACTTGCTCTCCGGAGTCACCTAGTGCAG”, the binding signal rises from 8730 fluorescence intensity (a.u.) to 10700 fluorescence intensity (a.u.).

First: TGTCTTGGTCTTGTGGCGTTTATTGTTGCCGTCTGAGCGACGGAGTCACCTAGTGCAG
Second: TGTATGATGCCTTTAACTTTTTAACCAACGTTTAATGTTTCGGAGTCACCTAGTGCAG
The binding signal of the first is higher: 11000 fluorescence intensity (a.u.) for the first, 9010 fluorescence intensity (a.u.) for the second.

Going from “GACTTTTTTAAACATATTTGACCGTTCGTTTTATTCAAAACGGAGTCACCTAGTGCAG” to “CACTATTCACGTTTAACGTTTGACCGTTCTTCTTATTTGACGGAGTCACCTAGTGCAG”, the binding signal rises from 8190 fluorescence intensity (a.u.) to 10300 fluorescence intensity (a.u.).

First: TTTAGACTTCTTCCAACTGGAATGCGTTTGACCCTAACCACGGAGTCACCTAGTGCAG
Second: TTCAATGACAATGTTGACTTTTTGACAAACGTTTAACCTTCGGAGTCACCTAGTGCAG
The binding signal of the first is lower: 8180 fluorescence intensity (a.u.) for the first, 10200 fluorescence intensity (a.u.) for the second.

Going from “AATGTATGACACCGTTGACTTCTTGACCAACGTTTAACCACGGAGTCACCTAGTGCAG” to “TTTAATGTATGACACCGTTGACTTTTTAACCAACGTTTGACGGAGTCACCTAGTGCAG”, the binding signal rises from 18700 fluorescence intensity (a.u.) to 36300 fluorescence intensity (a.u.).

Going from “GCTTTTGAGTTGACAGCCACCGTTTTTAACCAACGCGCGACGGAGTCACCTAGTGCAG” to “TATTTTAATGTATGATGCCGTTGACTTTTTAACCAACGTTCGGAGTCACCTAGTGCAG”, the binding signal rises from 8140 fluorescence intensity (a.u.) to 27000 fluorescence intensity (a.u.).

First: GTATTTTAATGTATGACATTGTTGACTTTTTGATTAACGTCGGAGTCACCTAGTGCAG
Second: TTTAATATATAACACCGTTGACTTTTTATCAAACGTTTGACGGAGTCACCTAGTGCAG
The binding signal of the first is lower: 13000 fluorescence intensity (a.u.) for the first, 23400 fluorescence intensity (a.u.) for the second.

Going from “GTTTATAAACTTAGTCAAACTTGAAACAGTTTGACTTTGACGGAGTCACCTAGTGCAG” to “GCTCTTTGGCCTGCTTCAGCCTTCAGCTTCTCCATGGTTTCGGAGTCACCTAGTGCAG”, the binding signal falls from 12400 fluorescence intensity (a.u.) to 10700 fluorescence intensity (a.u.).

Going from “TACCTACTTTCTCATCTTAAGCAATCACTTCGACTTTAATCGGAGTCACCTAGTGCAG” to “TGCCTAACAATTCTTTTTATTCGCGACGTCAATATACTACCGGAGTCACCTAGTGCAG”, the binding signal falls from 9820 fluorescence intensity (a.u.) to 9730 fluorescence intensity (a.u.).

First: AGAATTACTGCTGCTTTATTTACTTTTCTTCCATTGGTTTCGGAGTCACCTAGTGCAG
Second: TAATGTATTCCGGCAAATGAATATGTTGTTTGACTTTTTTCGGAGTCACCTAGTGCAG
The binding signal of the first is higher: 13000 fluorescence intensity (a.u.) for the first, 10300 fluorescence intensity (a.u.) for the second.

Going from “TTAATGTATGACACTGTTGACTTTTTTTCCAACGTTTGACCGGAGTCACCTAGTGCAG” to “CCGGTCGTTTCCCGTATTGTTGGCATATATGTACACGGAGCGGAGTCACCTAGTGCAG”, the binding signal falls from 21900 fluorescence intensity (a.u.) to 8030 fluorescence intensity (a.u.).

Compared with “CCGTCGTGCTGCGCCCTTCAATTTGTTGGTCTCGCTCGCCCGGAGTCACCTAGTGCAG”, “GTGTCTTGTACATGTCTTCGTTTCTTCCTTTCTCATTTCACGGAGTCACCTAGTGCAG” is higher in binding signal: 8490 fluorescence intensity (a.u.) for the first, 10900 fluorescence intensity (a.u.) for the second.

First: TTGTTTTCTACTCCTAATACTCTTTTGTCTGTCTCATCTGCGGAGTCACCTAGTGCAG
Second: CGTATCTGCTCTGTTTTTCATCTCCTGTCATTTGTCTAAACGGAGTCACCTAGTGCAG
The binding signal of the first is lower: 12400 fluorescence intensity (a.u.) for the first, 18500 fluorescence intensity (a.u.) for the second.

First: GTCATCCTGTTTCACTGCTAGCTCTCCCTAAATTTTGAAACGGAGTCACCTAGTGCAG
Second: TTATACTTTCTCTTTTTTTCACGTGTATATTTTCTAAACCCGGAGTCACCTAGTGCAG
The binding signal of the first is lower: 8490 fluorescence intensity (a.u.) for the first, 9610 fluorescence intensity (a.u.) for the second.

First: ACACTTTCTCTCTTGTACACTTTCATTTCACGTGTCTAAACGGAGTCACCTAGTGCAG
Second: AAGAACACAACACACTTGATATATATACCTCACACACACTCGGAGTCACCTAGTGCAG
The binding signal of the first is higher: 17500 fluorescence intensity (a.u.) for the first, 8060 fluorescence intensity (a.u.) for the second.

Going from “TACTTGGTGCAGTGTTGAGCCTTGTTTTACAATAAATTTTCGGAGTCACCTAGTGCAG” to “GCGCCGTTGTTCTTCCTGCCACATCCATCCTGGTGAGCACCGGAGTCACCTAGTGCAG”, the binding signal rises from 8100 fluorescence intensity (a.u.) to 12700 fluorescence intensity (a.u.).

Going from “ATTCTCTAAATGTTTGACGCTGTTGACTTTTTAAAACATGCGGAGTCACCTAGTGCAG” to “ATGTTTGACGCTGTTGACTTTTTTAAACATATTTGACTCTCGGAGTCACCTAGTGCAG”, the binding signal rises from 16600 fluorescence intensity (a.u.) to 21500 fluorescence intensity (a.u.).

With “CTAAATATTTAACGCTGTTGACTTTTTAAAACATATTTGACGGAGTCACCTAGTGCAG” the binding signal was 9280 fluorescence intensity (a.u.).
